Potency data for 51 molecules are collected here from PubChem BioAssay AID504937 (National Center for Advancing Translational Sciences (NCATS), 2011).

Screen size: about 340,000 compounds; about 20 (0.006%) were called active. Where a call stands in place of a potency, no number is given. Calls follow the shape of the dose curve; as a rule, active = well fitted inhibition curve with a large enough effect; inconclusive = small, poorly fitted or top-dose-only effect; inactive = no such curve, though single readings can be large or run the other way. Many of the other results were omitted from the sample, so actives are more common in it than they were.
Potency is read from the fitted curve at half-maximal effect.

This experiment deals with Sphingomyelin phosphodiesterase (Homo sapiens) (UniProt P17405). Briefly: Inhibitors of Secretory Acid Sphingomyelinase (S-ASM): qHTS. Conditions: placental ASM, HMU-PC fluorogenic substrate, 60 min; series mostly up to 57.5 µM. The source says: Atherosclerosis is the underlying process for cardiovascular disease and thus is a major contributor to disease burden in the population. […] Thus, selective small molecule inhibitors of S-ASM should block LDL modification and reduce aortic LDL retention and may serve as new agents for the treatment of atherosclerosis. In a collaboration between National Heart, Lung, and Blood Institute and the NCGC a high-throughput amenable screen was developed to identify potent and selective small molecule inhibitors of S-ASM. This enzymatic, fluorescent screen uses an ASM enzyme preparation derived from human placenta and was tested against the NIH Molecular Libraries Small Molecule Repository (MLSMR). NIH Chemical Genomics Center [NCGC] NIH Molecular Libraries Probe Centers Network [MLPCN] MLPCN Grant: MH093173-01 Assay Submitter (PI): Alan Remaley, National Heart, Lung, and Blood Institute and Wei Zhen, NIH Chemical Genomics Center
Sequence of Sphingomyelin phosphodiesterase (Homo sapiens) (P17405 47-631 limits assumed): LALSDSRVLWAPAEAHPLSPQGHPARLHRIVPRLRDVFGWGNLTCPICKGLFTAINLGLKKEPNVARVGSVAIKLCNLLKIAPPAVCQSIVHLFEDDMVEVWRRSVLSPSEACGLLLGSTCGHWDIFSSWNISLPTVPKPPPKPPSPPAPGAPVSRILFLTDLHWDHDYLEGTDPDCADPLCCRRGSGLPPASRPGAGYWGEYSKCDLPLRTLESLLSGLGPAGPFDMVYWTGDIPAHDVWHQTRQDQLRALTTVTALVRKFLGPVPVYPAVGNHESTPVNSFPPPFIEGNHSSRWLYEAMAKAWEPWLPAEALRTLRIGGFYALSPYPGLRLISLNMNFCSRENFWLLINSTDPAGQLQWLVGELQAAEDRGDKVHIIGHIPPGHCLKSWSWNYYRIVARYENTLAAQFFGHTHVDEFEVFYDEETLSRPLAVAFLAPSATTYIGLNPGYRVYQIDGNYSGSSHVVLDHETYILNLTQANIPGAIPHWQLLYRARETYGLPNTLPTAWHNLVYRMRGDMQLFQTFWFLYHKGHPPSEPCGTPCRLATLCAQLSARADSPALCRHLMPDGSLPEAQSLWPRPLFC
Two microliters of ASM enzyme (1:150 dilution from stock) are dispensed in 1536-well plate. 23 nL of compound and control are pinned into assay plate using the Kalypsys pintool. The plates are then incubated for 10 minutes at ambient room temperature. Then, 2 uL of the flurogenic substrate, HMU-PC0, (9 uM final) are added to the plate. An incubation for 60 minutes takes place at 37 masculineC. After that, 4 uL of stop solution is added to raise the pH to 10 to end the kinetic reaction. Plate is read on ViewLux, with detection set at Ex = 386 (10) nm and Em = 447 (10) nm.
As for `COc1ccc([C@H]2CC(=O)C=C(c3ccc(OC(F)(F)F)cc3)C2)cc1OC`, the Potency result is “inactive”.

As for `CC[C@@]12C(=O)N(c3ccccc3)C(=O)N1[C@H](c1ccc(Br)cc1)[C@@H]1C(=O)N(C(C)(C)C)C(=O)[C@@H]12`, the Potency result is “inactive”.

Take `COCc1c(C(=O)N/N=C(\C)c2ccncc2)nnn1-c1nonc1N`: the Potency result is “inactive”. In the case of `O=C(O)CSCC(=O)Nc1ccc(C(F)(F)F)cc1` it was “inactive”. Under `CCOC(=O)c1cc(S(=O)(=O)NCCc2ccc(OC)c(OC)c2)cn1C` stands “inactive”; under `O=S(=O)(c1ccc(F)cc1)N1CCN(C(=S)NCc2ccco2)CC1`, “inactive”; under `O=S(=O)(NCCCN1CCOCC1)c1ccc(F)c(Cl)c1`, “inactive”. In the case of `O=C1c2ccccc2C2=Nc3ccccc3SC(c3ccccc3F)C12` (stereo unspecified) it was “inactive”. Regarding `Cc1cccc(-[n+]2c(-c3cccc(Br)c3)[nH]c3nc4ccccc4nc32)c1`, the Potency result is “inactive”. Under `CCOC(=O)C1=CN(Cc2ccc(Br)cc2)S(=O)(=O)N(C)C1C` (stereo unspecified) stands “inactive”; under `S=c1[nH]nc(Nc2ccccc2)s1`, “inactive”. `CSCCC(=O)N1CCCC(CNC(=O)c2ccccc2Cl)C1` (stereo unspecified): the Potency result was “inactive”.

`O=C1N[C@H](Cc2c[nH]c3ccccc23)COC(=O)[C@H](Cc2ccc(F)cc2)C/C=C\C[C@H]1CC(=O)N(CCO)Cc1ccccc1`: the Potency result is “inactive”. In the case of `COC(=O)[C@@H]1C[C@@]2(O)[C@H](O)[C@H](O)[C@H](O)C[C@H]2N1Cc1ccc(C)s1` it was “inactive”; in that of `CCCn1nnc(NC(=O)COc2ccc(CC)cc2)n1`, “inactive”. In the case of `CSCCC(NS(=O)(=O)c1ccc2c(c1)oc(=O)n2C)C(=O)NC1CCCc2ccccc21` (stereo unspecified) it was “inactive”; in that of `Cc1ccc(S(=O)(=O)NC(C)C(=O)NCc2ccc(Cl)cc2)cc1` (stereo unspecified), “inactive”. In the case of `COc1cccc(N(C(=O)c2ccn[nH]2)C2(C(=O)Nc3c(C)cccc3C)CCCCC2)c1` it was “inactive”; in that of `COc1cc(/C=C2\SC(=S)N(Nc3ncc(C(F)(F)F)cc3Cl)C2=O)cc(OC)c1OC`, 28.2 µM (active); in that of `N=C1C(=O)OCC1c1ccccc1NC(=O)CN1CCCCC1` (stereo unspecified), “inactive”.

`COc1nc(OC)nc(N(C)CCO)n1`: the Potency entry was “inactive”. Under `CC1C(=O)N2CCCc3cc(S(=O)(=O)NCc4ccc(F)cc4)cc1c32` (stereo unspecified) stands “inactive”.

Turning to `CC(=O)C1=C(C)NC2=C(C(=O)CC(C)(C)C2)C1C` (stereo unspecified), the Potency result is “inactive”. Turning to `CSCCC(NC(=O)c1ccccc1)C(=O)N1CCN(Cc2ccc(Cl)cc2)CC1` (stereo unspecified), the Potency result was “inactive”. In the case of `COc1ccc(C(=O)N(C)CC(O)c2ccccc2)cc1OC1CCN(C(C)=O)CC1` (stereo unspecified) it was “inactive”. Under `CCOC(=O)C1CCN(C(=O)C2CCN(S(=O)(=O)CC)CC2)CC1` stands “inactive”; under `CCOc1ncccc1C(=O)OCC(=O)Nc1cccc(S(=O)(=O)N2CCCCCC2)c1`, “inactive”. Under `CC(=O)N1c2ccc(S(=O)(=O)N(C)CC(=O)N(C)Cc3ccccc3)cc2CC1C` (stereo unspecified) stands “inactive”; under `COc1ccc2c(C)c(CCC(=O)NC3CC3)c(=O)oc2c1C`, “inactive”; under `O=C1/C(=C/c2ccc(F)cc2)SC(=S)N1NS(=O)(=O)c1ccccc1`, “inactive”.

For the molecule `CSc1nnc(-c2ccc(C(F)(F)F)cn2)o1`, the Potency result was “inactive”. Under `Cc1ccc(N(C(=O)c2snc(C(N)=O)c2N)C(C(=O)NCC2CCCO2)c2c[nH]c3ccccc23)cc1` (stereo unspecified) stands “inactive”; under `COc1cccc(NC(=O)CSc2nnc(Cc3ccc(OC)c(OC)c3)o2)c1`, “inactive”; under `Cn1c(=O)c2c(n(Cc3ccccc3)c1=O)NC(=O)C2CC(=O)N1CCc2ccccc2C1` (stereo unspecified), “inactive”. On to `Cc1cccc(OCC(=O)OCC(=O)Nc2ccc(Cl)cn2)c1`, for which the Potency result is “inactive”. Under `C=CCN1C(=O)c2ccc(C(=O)N3CCC(C(=O)OCC)CC3)cc2C1=O` stands “inactive”; under `COc1cccc(-n2c(=S)sc3c(=O)n(-c4ccccc4C)c(SCC(=O)O)nc32)c1`, “inactive”. In the case of `CC1CCN(c2ccc(S(=O)(=O)Nc3cc(C(=O)O)cc(C(=O)O)c3)cc2[N+](=O)[O-])CC1` it was “inactive”; in that of `COc1cc(/C=C/C(=O)N2c3ccccc3Sc3ccc(C(F)(F)F)cc32)cc(OC)c1OC`, “inactive”. Under `CCOC(=O)c1c(C2CC2)csc1NC(=O)CSCc1c(C)noc1C` stands “inactive”; under `CCOC(=O)c1ccccc1NC(=S)N1CCC(C(N)=O)CC1`, “inactive”. `CS(=O)(=O)N(Cc1ccccc1Cl)c1ccc(C(=O)NCc2cccnc2)cc1`: the Potency entry is “inactive”. On to `COC(=O)c1ccc(CN2CCCC(C(=O)Nc3cccc(-n4cnnn4)c3)C2)cc1` (stereo unspecified), for which the Potency result was “inactive”. Turning to `COc1cc(OC)cc(C(=O)Nc2nnc(SCC(=O)NCC3CCCO3)s2)c1` (stereo unspecified), the Potency result is “inactive”.

`Cc1c(C)c2c(OCC(=O)N[C@@H](C(=O)O)c3ccccc3)cc3c(c2oc1=O)CCC(C)(C)O3`: the Potency result is “inactive”. Under `CC(C)CN(C(=O)c1cccc(S(=O)(=O)N2CCCCC2)c1)C1CCS(=O)(=O)C1` (stereo unspecified) stands “inactive”. In the case of `Cc1ccc(C(=O)NCC(=O)NCc2cc(=O)n(C)c(=O)n2C)cc1` it was “inactive”; in that of `Cc1ccc(S(=O)(=O)NC(=O)c2cccc(C)c2)cc1`, “inactive”; in that of `Cc1ccc2nc(SCC(=O)Nc3cccc4ccccc34)nc(=O)n2c1`, “inactive”.

Consider `COc1ccc(Cl)cc1C=CC=NNC(=O)c1ccncc1`, for which the Potency entry is “inactive”. In the case of `CCOC(=O)C1(Cc2cccc(OC)c2)CCN(Cc2csc(C(C)=O)c2)CC1` it was “inactive”.
